# Results filed as inconclusive are left out. Active and inactive are the calls of the source. How the source made its calls: active means hit-call score of the fitted dose curve at least 0.9, where 1 is the maximum; inconclusive means response in the unintended direction; inactive means score below 0.9.
# Tests used:
# [1] = molecular target: human Purinergic Receptor P2Y, P2RY1 (gene 5028) (UniProt P47900); assay: NVS_GPCR_hPY2: NovaScreen (NVS) G Protein-Coupled Receptor Assay for human Purinergic Receptor P2Y (AID 2283281)
# Method in brief: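 Cell-free radioligand binding using U937-derived protein, 1 h after dosing, filter-based scintillation counting. Screened in duplicate at 25 uM; actives rerun as concentration-response up to 50 uM; loss of signal versus DMSO.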
# [2] = molecular target: human Orphanin, Opioid Related Nociceptin Receptor 1 (ORL1), OPRL1 (gene 4987) (UniProt P41146); assay: NVS_GPCR_hORL1: NovaScreen (NVS) G Protein-Coupled Receptor Assay for human Orphanin, Opioid Related Nociceptin Receptor 1 (ORL1) (AID 2283283)
# Method in brief: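 Filter-based radioligand displacement with receptor extracted from HEK293 cells, read 1 hour after dosing by scintillation counting. Duplicate single-point screen at 25 uM; qualifying chemicals then run in concentration-response to 50 uM, analysed relative to DMSO.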
# [3] = system: 5-hydroxytryptamine receptor 2C (pig); assay: NVS_GPCR_p5HT2C: NovaScreen (NVS) G Protein-Coupled Receptor Assay for pig Serotonin, 5-Hydroxytryptamine Receptor 2C (5HT2C) (AID 2283288)
# Method in brief: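 Pig choroid plexus membranes; radioligand competitive binding, filter-based scintillation counting, read 1 h after dosing. Primary screen in duplicate at 25 uM; actives then run as concentration series; loss of signal versus DMSO baseline.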
# [4] = molecular target: human Thromboxane A2 Receptor (TXA2), TBXA2R (gene 6915) (UniProt P21731); assay: NVS_GPCR_hTXA2: NovaScreen (NVS) G Protein-Coupled Receptor Assay for human Thromboxane A2 Receptor (TXA2) (AID 2283282);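 further: actives reduce bound radioligand signal relative to DMSO baseline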
# Method in brief: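 Screening ran at 25 uM in duplicate, with concentration series for confirmed actives. Each test measures radioligand binding to human platelet protein after 1 h, cell-free, using filter-based scintillation detection of signal loss relative to DMSO.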
# [5] = molecular target: human Opioid Receptor Delta 1 (Opiate D1), OPRD1 (gene 4985) (UniProt P41143); assay: NVS_GPCR_hOpiate_D1: NovaScreen (NVS) G Protein-Coupled Receptor Assay for human Opioid Receptor Delta 1 (Opiate D1) (AID 2283280)
# Method in brief: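 Radioligand displacement on membranes from CHO cells expressing the receptor, read by filter scintillation counting 1 h after dosing. Duplicate single-point screen at 25 uM, then concentration series for actives; loss of signal versus DMSO.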
# [6] = molecular target: rat Serotonin, 5-Hydroxytryptamine Receptor 1 (5HT1), Non-Selective Binding, Htr1a (gene 24473) (UniProt P19327); assay: NVS_GPCR_r5HT1_NonSelective: NovaScreen (NVS) G Protein-Coupled Receptor Assay for rat Serotonin, 5-Hydroxytryptamine Receptor 1 (5HT1), Non-Selective Binding (AID 2283286)
# Method in brief: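 Rat cortical membranes, radioligand displacement, 1 h incubation, read by filter scintillation. Primary screen in duplicate at 25 uM. Hits (e.g. ≥30% inhibition) went to concentration-response up to 50 uM, fitted as loss of binding versus DMSO.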
# [7] = molecular target: mouse Cholecystokinin, CCK1 Receptor (CCKA), Cckar (gene 12425) (UniProt O08786); assay: NVS_GPCR_mCCKAPeripheral: NovaScreen (NVS) G Protein-Coupled Receptor Assay for mouse Cholecystokinin, CCK1 Receptor (CCKA) (AID 2283285)
# Method in brief: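 Radioligand competitive displacement on mouse pancreatic membranes, 2 h incubation; filter-based scintillation counting, loss of signal versus DMSO. Single-concentration screen at 25 uM in duplicate, actives retested in concentration-response up to 50 uM.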
# [8] = system: rabbit Platelet Activating Factor Receptor (PAF), gene 100354046; assay: NVS_GPCR_rabPAF: NovaScreen (NVS) G Protein-Coupled Receptor Assay for rabbit Platelet Activating Factor Receptor (PAF) (AID 2283287)
# Method in brief: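 Rabbit platelet membrane preparation; radioligand displacement read by filter-based scintillation counting 1 h after dosing, loss of signal versus DMSO. Primary screen in duplicate at 25 uM, actives followed up in concentration series.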
# [9] = molecular target: human Neurotensin Receptor (NTS), NTSR1 (gene 4923) (UniProt P30989); assay: NVS_GPCR_hNTS: NovaScreen (NVS) G Protein-Coupled Receptor Assay for human Neurotensin Receptor (NTS) (AID 2283279)
# Method in brief: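 Radioligand displacement on human NTSR1 protein from CHO cells, cell-free, 1 h, filter-based scintillation counting. Primary screen at 25 uM in duplicate; hits rerun in concentration-response up to 50 uM.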
# [10] = molecular target: human Vasopressin 1A Receptor (V1A), AVPR1A (gene 552) (UniProt P37288); assay: NVS_GPCR_hV1A: NovaScreen (NVS) G Protein-Coupled Receptor Assay for human Vasopressin 1A Receptor (V1A) (AID 2283284)
# Method in brief: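 Cell-free radioligand displacement on human platelet preparations, 1.5 h incubation, filter-based scintillation counting. Chemicals first tested in duplicate at 25 uM; actives then run in concentration-response up to 50 uM, loss of signal fitted against DMSO.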
# rat Serotonin, 5-Hydroxytryptamine Receptor 1 (5HT1), Non-Selective Binding, Htr1a (gene 24473), sequence (P19327 whole entry, looked up): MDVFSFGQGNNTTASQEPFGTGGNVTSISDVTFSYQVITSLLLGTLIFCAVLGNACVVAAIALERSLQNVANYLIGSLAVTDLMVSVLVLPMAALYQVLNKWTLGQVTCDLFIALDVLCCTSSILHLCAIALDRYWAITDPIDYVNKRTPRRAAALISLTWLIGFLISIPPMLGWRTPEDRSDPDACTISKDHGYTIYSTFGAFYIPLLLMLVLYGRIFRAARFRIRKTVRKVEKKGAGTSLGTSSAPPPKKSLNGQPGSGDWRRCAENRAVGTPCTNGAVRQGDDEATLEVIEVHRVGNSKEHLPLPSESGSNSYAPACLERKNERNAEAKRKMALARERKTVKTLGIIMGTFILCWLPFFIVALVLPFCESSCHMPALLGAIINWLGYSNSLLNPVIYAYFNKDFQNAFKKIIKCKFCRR
# human Thromboxane A2 Receptor (TXA2), TBXA2R (gene 6915), sequence (P21731 whole entry, looked up): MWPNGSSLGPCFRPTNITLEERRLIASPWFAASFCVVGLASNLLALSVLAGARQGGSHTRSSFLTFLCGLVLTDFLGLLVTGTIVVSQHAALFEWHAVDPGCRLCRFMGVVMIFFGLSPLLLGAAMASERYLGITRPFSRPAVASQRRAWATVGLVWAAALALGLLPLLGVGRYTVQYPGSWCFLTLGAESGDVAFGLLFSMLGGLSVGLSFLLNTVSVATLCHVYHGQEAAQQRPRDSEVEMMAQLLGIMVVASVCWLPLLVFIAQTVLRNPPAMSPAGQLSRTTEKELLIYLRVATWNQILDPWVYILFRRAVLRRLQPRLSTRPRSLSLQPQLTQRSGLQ
# human Opioid Receptor Delta 1 (Opiate D1), OPRD1 (gene 4985), sequence (P41143 whole entry, looked up): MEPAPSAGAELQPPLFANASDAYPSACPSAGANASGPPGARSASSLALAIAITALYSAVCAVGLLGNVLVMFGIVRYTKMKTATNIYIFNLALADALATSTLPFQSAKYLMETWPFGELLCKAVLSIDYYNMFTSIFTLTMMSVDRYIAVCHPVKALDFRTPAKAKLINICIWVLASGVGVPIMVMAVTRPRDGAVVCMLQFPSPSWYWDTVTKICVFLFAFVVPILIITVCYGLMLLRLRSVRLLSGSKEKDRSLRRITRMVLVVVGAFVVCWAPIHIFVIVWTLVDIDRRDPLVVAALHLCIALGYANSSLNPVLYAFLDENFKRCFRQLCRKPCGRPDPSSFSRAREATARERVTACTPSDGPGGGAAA
# human Orphanin, Opioid Related Nociceptin Receptor 1 (ORL1), OPRL1 (gene 4987), sequence (P41146 whole entry, looked up): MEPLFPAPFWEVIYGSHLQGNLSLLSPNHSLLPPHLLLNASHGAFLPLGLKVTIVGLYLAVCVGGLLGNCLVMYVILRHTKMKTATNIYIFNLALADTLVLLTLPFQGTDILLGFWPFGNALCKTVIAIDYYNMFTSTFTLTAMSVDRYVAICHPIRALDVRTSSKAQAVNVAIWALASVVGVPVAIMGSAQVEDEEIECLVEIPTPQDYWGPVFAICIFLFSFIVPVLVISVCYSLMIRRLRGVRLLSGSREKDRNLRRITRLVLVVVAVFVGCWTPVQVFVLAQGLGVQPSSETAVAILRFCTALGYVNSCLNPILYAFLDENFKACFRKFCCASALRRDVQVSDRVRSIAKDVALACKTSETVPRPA
# human Purinergic Receptor P2Y, P2RY1 (gene 5028), sequence (P47900 whole entry, looked up): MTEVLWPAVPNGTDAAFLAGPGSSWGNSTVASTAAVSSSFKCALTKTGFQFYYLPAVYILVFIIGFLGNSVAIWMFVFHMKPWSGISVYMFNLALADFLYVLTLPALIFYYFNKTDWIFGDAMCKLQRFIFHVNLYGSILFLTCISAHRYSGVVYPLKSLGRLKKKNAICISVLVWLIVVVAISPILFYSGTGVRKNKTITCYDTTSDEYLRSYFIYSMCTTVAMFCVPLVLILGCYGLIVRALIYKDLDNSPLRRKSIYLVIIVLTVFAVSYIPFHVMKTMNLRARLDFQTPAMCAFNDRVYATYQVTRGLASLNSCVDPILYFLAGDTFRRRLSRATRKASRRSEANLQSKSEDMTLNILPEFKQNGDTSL
# human Neurotensin Receptor (NTS), NTSR1 (gene 4923), sequence (P30989 whole entry, looked up): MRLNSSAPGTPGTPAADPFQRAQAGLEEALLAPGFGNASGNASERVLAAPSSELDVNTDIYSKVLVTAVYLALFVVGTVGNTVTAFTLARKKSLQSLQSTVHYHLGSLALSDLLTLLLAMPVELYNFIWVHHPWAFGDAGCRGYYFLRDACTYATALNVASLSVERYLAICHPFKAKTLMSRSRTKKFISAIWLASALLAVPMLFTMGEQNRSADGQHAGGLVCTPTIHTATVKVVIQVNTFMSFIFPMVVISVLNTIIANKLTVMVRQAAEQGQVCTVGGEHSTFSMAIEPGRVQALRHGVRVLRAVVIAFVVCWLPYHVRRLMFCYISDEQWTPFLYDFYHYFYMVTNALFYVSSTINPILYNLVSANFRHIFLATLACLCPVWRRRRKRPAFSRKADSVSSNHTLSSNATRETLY
# mouse Cholecystokinin, CCK1 Receptor (CCKA), Cckar (gene 12425), sequence (O08786 whole entry, looked up): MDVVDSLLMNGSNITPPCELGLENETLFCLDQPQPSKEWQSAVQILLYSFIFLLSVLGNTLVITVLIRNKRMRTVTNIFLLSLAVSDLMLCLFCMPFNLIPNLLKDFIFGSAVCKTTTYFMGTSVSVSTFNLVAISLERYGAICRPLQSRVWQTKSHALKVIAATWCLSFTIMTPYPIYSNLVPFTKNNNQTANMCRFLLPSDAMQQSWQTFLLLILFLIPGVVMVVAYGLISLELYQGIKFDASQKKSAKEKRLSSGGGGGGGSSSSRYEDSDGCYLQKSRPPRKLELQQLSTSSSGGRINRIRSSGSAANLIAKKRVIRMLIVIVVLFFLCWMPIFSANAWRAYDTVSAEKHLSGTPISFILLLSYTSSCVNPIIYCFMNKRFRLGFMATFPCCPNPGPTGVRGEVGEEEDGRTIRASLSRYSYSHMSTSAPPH
# human Vasopressin 1A Receptor (V1A), AVPR1A (gene 552), sequence (P37288 whole entry, looked up): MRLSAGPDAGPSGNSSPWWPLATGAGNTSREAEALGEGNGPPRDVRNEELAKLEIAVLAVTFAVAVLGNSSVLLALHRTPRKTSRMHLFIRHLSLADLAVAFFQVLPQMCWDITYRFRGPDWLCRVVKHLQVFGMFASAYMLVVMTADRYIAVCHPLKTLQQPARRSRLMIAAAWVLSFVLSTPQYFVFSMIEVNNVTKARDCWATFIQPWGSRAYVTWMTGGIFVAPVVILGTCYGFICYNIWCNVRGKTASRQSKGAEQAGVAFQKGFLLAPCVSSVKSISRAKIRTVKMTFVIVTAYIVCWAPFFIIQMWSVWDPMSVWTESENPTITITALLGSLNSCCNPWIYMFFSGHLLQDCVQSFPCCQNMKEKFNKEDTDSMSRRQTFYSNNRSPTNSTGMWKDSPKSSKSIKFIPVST
smiles,measurement,setting,value
CCOC(=O)CCC(=O)OCC,outcome,[1],inactive
same,outcome,[2],inactive
same,outcome,[3],inactive
Oc1ccc2c(c1)OC[C@@H](N1CCC(O)(c3ccc(F)cc3)CC1)[C@H]2O,outcome,[3],inactive
CNCc1cc(F)ccc1Oc1ccc(Cl)c(Cl)c1,outcome,[4],inactive
CC1(C)CC(N=C=O)CC(C)(CN=C=O)C1 (stereo unspecified),outcome,[5],inactive
Cc1c(C(=O)O)c(O)cc2c1C(=O)c1c(O)c([C@@H]3O[C@H](CO)[C@@H](O)[C@H](O)[C@H]3O)c(O)c(O)c1C2=O,outcome,[6],inactive
O=C(N[C@@H](Cc1ccccc1)[C@@H](O)C(=O)N1C[C@@H](O)[C@@H](O)C1)c1cc2cc(Cl)ccc2[nH]1,AC50,[7],11.9 µM (active)
Nc1nc(N)c2nc(CNc3ccc(C(=O)N[C@@H](CCC(=O)O)C(=O)O)cc3)cnc2n1,outcome,[5],inactive
Nc1ccc2c(c1)C(=O)c1ccccc1C2=O,AC50,[5],38.4 µM (active)
Cc1cccc(Nc2cc(Cl)nc(SCC(=O)O)n2)c1C,AC50,[4],5.03 µM (active)
Nc1ccccc1N,outcome,[6],inactive
CCc1c(C(=O)NN2CCCCC2)nn(-c2ccc(Cl)cc2Cl)c1-c1ccc(Br)cc1,outcome,[5],inactive
NC(=O)Cn1c(=O)cc(CCN2CCN(c3nccc4sccc34)CC2)c2ccc(F)cc21,AC50,[6],0.47 µM (active)
same,AC50,[3],0.00974 µM (active)
C=CCc1ccc(O)c(OC)c1,outcome,[3],inactive
CCCCCCCCCCCC(=O)OC,outcome,[1],inactive
COc1cc(-c2nc(NC(=O)c3cc4cc(C)cc(C)c4n3CC(=O)O)sc2CCC2CCCCC2)c(OC)cc1Cl,outcome,[4],inactive
same,AC50,[7],0.178 µM (active)
CN1CCN(Cc2cc(-c3ccc4[nH]c(=O)oc4c3)co2)[C@@H](c2ccc(F)cc2)C1,outcome,[8],inactive
same,AC50,[3],0.25 µM (active)
C[Si]1(C)O[Si](C)(C)O[Si](C)(C)O[Si](C)(C)O1,outcome,[4],inactive
NCCO,AC50,[9],37.9 µM (active)
O=C(O)CCCCC(=O)O,outcome,[1],inactive
COc1ccc(S(=O)(=O)N2C(=O)[C@@](c3ccccc3OC)(N3C[C@H](O)C[C@H]3C(=O)N(C)C)c3cc(Cl)ccc32)c(OC)c1,outcome,[5],inactive
same,outcome,[4],inactive
same,AC50,[8],12.3 µM (active)
CC(C)(C)c1cc(O)c(C(C)(C)C)cc1O,outcome,[4],inactive
COCCOC[C@H](CC1(C(=O)NC2CCC(C(=O)O)CC2)CCCC1)C(=O)Oc1ccc2c(c1)CCC2 (stereo partly specified),outcome,[2],inactive
same,outcome,[6],inactive
Cc1oc(-c2ccccc2)nc1CCOc1cccc2c1ccn2CCC(=O)O,AC50,[4],1.33 µM (active)
Cc1cccc(C)c1O,outcome,[9],inactive
same,outcome,[10],inactive
COc1cc(S(=O)(=O)O)c(C)cc1N=Nc1c(O)ccc2cc(S(=O)(=O)O)ccc12,AC50,[5],30 µM (active)
same,AC50,[6],17.1 µM (active)
C=CCOC(=O)c1ccccc1C(=O)OCC=C,AC50,[3],25 µM (active)
CCCCC(CC)COC(=O)CC(C(=O)OCC(CC)CCCC)S(=O)(=O)O (stereo unspecified),AC50,[5],10.3 µM (active)
same,AC50,[1],7.46 µM (active)
same,AC50,[4],8.9 µM (active)
same,AC50,[2],15.9 µM (active)
same,AC50,[3],32.4 µM (active)

# Reference: PubChem BioAssay (EPA / NIEHS)
